Compounds with a hit are over-represented: about 1.4% of the library has one in this group of screens.
GSIS activator: GLuc luminescence reporter in INS-1E cells, primary screen for activators of glucose-dependent secretion of insulin | INS-1E GLuc reporter insulin secretion, 2-3 h | activation, % at 16.6 µM | 0.61% of 370,000 active | AID 743287;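 active = lowest replicate activation of at least 40%, so every replicate reaches that level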;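 note: 0% = median of neutral control wells and 100% = median of IBMX positive control wells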
PGC1a acetyl inh: modulators of PGC1a acetylation; U2OS PGC1a acetylation, AlphaScreen anti-acetyl-lysine; with virally co-expressed GCN5 acetyltransferase; inhibition, % at 15.6 µM; 0.17% of 350,000 active; AID 651687;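 active = every replicate shows inhibition of at least 40%; inconclusive = mean inhibition at least 40% but some replicate below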;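 note: 0% = neutral control wells and 100% = positive control wells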
RAD54 branch: blocks human RAD54 Holliday junction branch migration; Q92698; FAM/BHQ fluorescence; inhibition, % at 10.4 µM; 0.14% of 360,000 active; AID 602329;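 active = mean normalized replicate activity at least 40 and at least half of replicates scoring 40 or more; inconclusive = only one of the two criteria met; inactive = mean below 40 and under half of replicates reaching 40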;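 note: 0% = median of neutral control wells and 100% = median of positive control wells; inhibitors cause a drop in the FAM fluorescence signal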
MLL AF4-AF9 inh: MLL-AF4/AF9 protein interaction inhibition. P42568. AlphaScreen, biotin-AF4 peptide binding to FLAG-AF9. inhibition, % at 10 µM. 0.47% of 350,000 active. AID 651704;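 active = every replicate reaching a set inhibition limit, whatever the replicate mean, cut at about 25% in these data; inconclusive = mean inhibition reaches that limit but some replicates miss it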;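 note: 0% = plate neutral control median and 100% = total signal loss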
Target sequence (P42568 whole entry, looked up): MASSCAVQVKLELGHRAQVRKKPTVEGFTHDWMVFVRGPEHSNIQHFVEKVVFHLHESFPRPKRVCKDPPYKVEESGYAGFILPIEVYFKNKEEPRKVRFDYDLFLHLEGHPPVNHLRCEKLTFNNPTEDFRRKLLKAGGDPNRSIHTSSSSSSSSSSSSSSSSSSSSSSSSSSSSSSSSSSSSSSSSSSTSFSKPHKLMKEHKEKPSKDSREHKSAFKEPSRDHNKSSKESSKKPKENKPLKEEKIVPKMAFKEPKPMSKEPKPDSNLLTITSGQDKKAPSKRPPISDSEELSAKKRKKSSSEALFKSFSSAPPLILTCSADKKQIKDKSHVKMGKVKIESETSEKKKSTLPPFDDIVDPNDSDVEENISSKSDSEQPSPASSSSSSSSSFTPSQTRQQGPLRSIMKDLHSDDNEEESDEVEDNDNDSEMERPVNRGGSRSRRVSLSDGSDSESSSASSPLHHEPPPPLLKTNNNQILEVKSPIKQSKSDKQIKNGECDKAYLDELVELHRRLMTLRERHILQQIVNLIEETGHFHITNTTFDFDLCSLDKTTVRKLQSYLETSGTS
RAD52 anneal inh: inhibitors of human RAD52 DNA annealing | P43351 | inhibition, % at 18.7 µM | recombinant RAD52 DNA annealing, FRET fluorescence | 0.46% of 360,000 active;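 active = every replicate showing at least 50% inhibition; inconclusive = mean inhibition at least 50% but not in every replicate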
ERAP1 HTS inh: ERAP1 (human) enzyme inhibition. Q9NZ08. recombinant ERAP1, Leu-AMC fluorescence, 60 min. inhibition, % at 10.7 µM. 0.15% of 340,000 active. AID 652197;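 active = mean replicate inhibition of at least 30%, or all replicates individually reaching that 30% level; inactive = mean below 30% and not every replicate reaching it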;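 note: 0% = neutral control wells and 100% = L-leucinethiol positive control wells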
Numbers without * were called inactive.

For O=C(C[C@H]1C[C@@H]2c3cc(NC(=O)Nc4ccc(C(F)(F)F)cc4)ccc3O[C@@H]2[C@@H](CO)O1)NCc1ccc2c(c1)OCO2 the results were GSIS activator -25, PGC1a acetyl inh 11, RAD54 branch 6, MLL AF4-AF9 inh 4, RAD52 anneal inh 13 and ERAP1 HTS inh 0.
Screening Cc1cccc(COc2ccc(/C=C3/C(=O)N(C)C(=S)N3C)cc2)c1 returned GSIS activator 14, PGC1a acetyl inh 71*, RAD54 branch -1, MLL AF4-AF9 inh 3, RAD52 anneal inh -7 and ERAP1 HTS inh -5.
For O=S(=O)(Nc1cc(Sc2ncn[nH]2)c(O)c2ccccc12)c1ccccc1 the results were GSIS activator -47, PGC1a acetyl inh 72*, MLL AF4-AF9 inh 1, RAD52 anneal inh 5 and ERAP1 HTS inh 56*.
Screening C[C@@H]1CN([C@H](C)CO)C(=O)c2cc(NS(=O)(=O)c3ccc(Cl)cc3)ccc2O[C@@H](C)CCCCO[C@@H]1CN(C)Cc1ccc2c(c1)OCO2 returned GSIS activator -15, PGC1a acetyl inh 5, RAD54 branch -7, MLL AF4-AF9 inh 0, RAD52 anneal inh 33 and ERAP1 HTS inh 4.
`O=C(CC1CC1)N[C@H]1CC[C@H](CCNS(=O)(=O)c2ccc(Cl)cc2)O[C@H]1CO` gave GSIS activator 11, PGC1a acetyl inh 53*, RAD54 branch 2, MLL AF4-AF9 inh -1, RAD52 anneal inh -11 and ERAP1 HTS inh -2.
For Cc1ccccc1-c1ccc([C@H]2[C@H](CO)N3CCCCN(S(=O)(=O)Cc4ccccc4)C[C@@H]23)cc1 the results were GSIS activator -19, PGC1a acetyl inh 4, RAD54 branch 14, MLL AF4-AF9 inh 4, RAD52 anneal inh 55* and ERAP1 HTS inh 4.
For O=C([C@H]1[C@H](CO)[C@H]2Cn3c(ccc(-c4ccccc4)c3=O)[C@@H]1N2)N1CCCCC1 the results were GSIS activator 7, RAD54 branch 2, MLL AF4-AF9 inh 0, RAD52 anneal inh -14 and ERAP1 HTS inh 5.
`CC(=O)Nc1cccc(-n2c(=O)n(Cc3ccccc3)c(=O)c3[nH]cnc32)c1` gave GSIS activator 43*, RAD54 branch 2, MLL AF4-AF9 inh -2, RAD52 anneal inh -21 and ERAP1 HTS inh -1.
`CN(C)CC(=O)N[C@H]1CC[C@H](CCn2cc(CN(C)C)nn2)O[C@@H]1CO` gave GSIS activator 7, PGC1a acetyl inh 6, RAD54 branch 2, MLL AF4-AF9 inh -8, RAD52 anneal inh 11 and ERAP1 HTS inh -2.
Nc1c(C(=O)NCCN2CCOCC2)c2nc3ccccc3nc2n1CCc1ccccc1 was read as PGC1a acetyl inh -15 and RAD54 branch 5.
For Cc1cc(-c2ccc(Cl)cc2)n2nc(C)cc2n1 the results were GSIS activator 80*, PGC1a acetyl inh 1, RAD54 branch 0, MLL AF4-AF9 inh -1, RAD52 anneal inh 0 and ERAP1 HTS inh 1.
For COc1ccc2c3c(n(C)c2c1)[C@@H](CO)N(C)CC31CN(C(=O)c2ccccc2F)C1 the results were GSIS activator 6, PGC1a acetyl inh 7, MLL AF4-AF9 inh 1, RAD52 anneal inh 11 and ERAP1 HTS inh -3.
`N=c1sccn1CC(=O)Nc1ccccc1Sc1ccccc1` gave GSIS activator 2, PGC1a acetyl inh 73*, MLL AF4-AF9 inh 7, RAD52 anneal inh -8 and ERAP1 HTS inh -2.
Screening COCC(=O)Nc1ccc2c(c1)[C@H]1C[C@H](CC(=O)NCc3ccccc3)O[C@@H](CO)[C@H]1O2 returned GSIS activator -6, PGC1a acetyl inh 6, RAD54 branch 3, MLL AF4-AF9 inh -3, RAD52 anneal inh -22 and ERAP1 HTS inh 1.
For Cc1ccc(COC(=O)c2nn(-c3ccccc3)nc2N)cc1 the results were GSIS activator 5, PGC1a acetyl inh 5, RAD54 branch -2, MLL AF4-AF9 inh -2, RAD52 anneal inh -17 and ERAP1 HTS inh 6.
For CC(OC(=O)c1ccc(S(C)(=O)=O)c([N+](=O)[O-])c1)C(=O)NC1C2CC3CC(C2)CC1C3 (stereo not drawn) the results were GSIS activator 143*, RAD54 branch -3, MLL AF4-AF9 inh -4, RAD52 anneal inh -6 and ERAP1 HTS inh -6.
For CCn1c(-c2nn(-c3ccccc3)ccc2=O)n[nH]c1=S the results were GSIS activator -8, MLL AF4-AF9 inh -1, RAD52 anneal inh 2 and ERAP1 HTS inh 7.
Screening COc1cccc(NC(=O)Nc2ccc3c(c2)C(=O)N(C)C[C@@H](OC)[C@H](C)CN[C@H](C)CO3)c1 returned GSIS activator 5, PGC1a acetyl inh 19, RAD54 branch 17, MLL AF4-AF9 inh 21, RAD52 anneal inh 59* and ERAP1 HTS inh -3.
`COc1ccc(Nc2c([N+](=O)[O-])ccc3c2=NC2(CCCCC2)N=3)cc1` gave GSIS activator -6, PGC1a acetyl inh -1, RAD54 branch 2, MLL AF4-AF9 inh 34*, RAD52 anneal inh -13 and ERAP1 HTS inh 0.
Screening COC(C)(C)c1cc(C(C)(C)C)nc(N)n1 returned GSIS activator 48*, PGC1a acetyl inh 4 and RAD54 branch 3.
For COc1ccc(S(=O)(=O)Nc2ccc3c(c2)C(=O)N([C@H](C)CO)C[C@H](C)[C@@H](CN(C)C(=O)CCC(F)(F)F)OCCCC[C@H](C)O3)cc1 the results were GSIS activator -19, PGC1a acetyl inh -2, RAD54 branch -3, MLL AF4-AF9 inh -2, RAD52 anneal inh 3 and ERAP1 HTS inh 2.
Screening COc1cc(C(=O)Nc2ccc3nc(N4CCN(C)CC4)cc(C)c3c2)cc(OC)c1OC returned GSIS activator 16, RAD54 branch 44, MLL AF4-AF9 inh 12, RAD52 anneal inh 56* and ERAP1 HTS inh 0.
For Cc1ccc([N+](=O)[O-])cc1NC(=O)c1ccccc1 the results were GSIS activator 23, PGC1a acetyl inh 2, RAD54 branch -8, MLL AF4-AF9 inh -2, RAD52 anneal inh -11 and ERAP1 HTS inh 0.
For C[C@H]1CCCCO[C@@H](CN(C)Cc2ccccc2)[C@@H](C)CN([C@@H](C)CO)C(=O)c2cc(NC(=O)Nc3ccccc3)ccc2O1 the results were GSIS activator -11, PGC1a acetyl inh 9, RAD54 branch -3, MLL AF4-AF9 inh 14, RAD52 anneal inh 9 and ERAP1 HTS inh 2.
`C[C@H]1CN([C@@H](C)CO)C(=O)Cc2cc(NC(=O)CCCN(C)C)ccc2O[C@@H]1CN(C)C(=O)NC1CCCCC1` gave GSIS activator 13, PGC1a acetyl inh -2, RAD54 branch 15, MLL AF4-AF9 inh -1, RAD52 anneal inh -20 and ERAP1 HTS inh 3.
CC(=O)Nc1nc(CC(C)C)cc(-c2ccccc2)c1C#N was read as GSIS activator 34, PGC1a acetyl inh 1, MLL AF4-AF9 inh 1, RAD52 anneal inh -18 and ERAP1 HTS inh 4.
For CN1CCN(C(=O)C[C@H]2CC[C@@H]3[C@@H](COc4ccc(NC(=O)C5CCCC5)cc4C(=O)N3C)O2)CC1 the results were GSIS activator 4, MLL AF4-AF9 inh 47*, RAD52 anneal inh 2 and ERAP1 HTS inh 2.
Screening COc1ccc(/C=C/C(=O)NC(=S)Nc2ccc(S(N)(=O)=O)cc2)cc1OC returned GSIS activator 44*, PGC1a acetyl inh 6, RAD54 branch -7, MLL AF4-AF9 inh 0, RAD52 anneal inh 7 and ERAP1 HTS inh -2.

From PubChem
